From PubChem BioAssay AID1159580 (chemical genetic matrix, 2015)
In all, about 5,500 compounds went through this assay and about 2,000 (36%) were called active. Roughly 18% stayed inconclusive and do not appear here. Rule as the data show it: active = normalized growth mostly below about 0.91 (no sharp cut-off); inconclusive = no clear call, values can overlap the other calls; inactive = mostly above about 0.92. Some of the results follow.

Experiment: chemical genetic growth profiling, strain panel (AID 1159580);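 also: tested at 20 µM; growth read once vehicle control cultures reached saturation at 30 °C; 1 = growth at the plate median or of vehicle wells; lower values mean less growth of the strain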
Settings: S. cerevisiae deletion strains, growth OD

Measured: normalized growth

O=C(NCC(c1ccccc1)c1c[nH]c2ccccc12)c1ccc(C(F)(F)F)cc1 (stereo not given)
active: locus YHR030C, strain SLT2, hits give low values 0.807 | locus YLR113W, strain HOG1, hits give low values 0.859
inactive: locus YAR019C, strain CDC15, hits give low values 0.974 | locus YBL105C, strain PKC1, hits give low values 0.98 | locus YBR135W, strain CKS1, hits give low values 0.998 | locus YBR136W, strain MEC1, hits give low values 0.986 | locus YBR160W, strain CDC28, hits give low values 0.981 | locus YDL017W, strain CDC7, hits give low values 0.985 | locus YDL028C, strain MPS1, hits give low values 0.993 | locus YDL101C, strain DUN1, hits give low values 0.985 | locus YDL108W, strain KIN28, hits give low values 0.992 | locus YDL132W, strain cdc53, hits give low values 0.992 | locus YDL214C, strain PRR2, hits give low values 1.15 | locus YDR052C, strain DBF4, hits give low values 0.993 | locus YDR054C, strain cdc34, hits give low values 0.984 | locus YDR226W, strain ADK1, hits give low values 0.971 | locus YDR477W, strain SNF1, hits give low values 0.98 | locus YER123W, strain YCK3, hits give low values 0.971 | locus YER133W, strain GLC7, hits give low values 0.979 | locus YFL009W, strain cdc4, hits give low values 1.04 | locus YFL029C, strain CAK1, hits give low values 0.989 | locus YFR003C, strain YPI1, hits give low values 1.01 | locus YFR019W, strain FAB1, hits give low values 0.984 | locus YFR028C, strain CDC14, hits give low values 0.979 | locus YGR040W, strain KSS1, hits give low values 1 | locus YGR052W, strain FMP48, hits give low values 1.02 | locus YGR092W, strain DBF2, hits give low values 0.993 | locus YHR079C, strain IRE1, hits give low values 0.981 | locus YHR082C, strain KSP1, hits give low values 1.04 | locus YHR205W, strain SCH9, hits give low values 1.01 | locus YIL147C, strain SLN1, hits give low values 0.985 | locus YJL095W, strain BCK1, hits give low values 0.996 | locus YJL128C, strain PBS2, hits give low values 0.932 | locus YJL157C, strain FAR1, hits give low values 0.989 | locus YJR016C, strain ILV3, hits give low values 0.99 | locus YJR066W, strain TOR1 (second series), hits give low values 0.97 | locus YJR066W, strain TOR1, hits give low values 0.998 | locus YKL048C, strain ELM1, hits give low values 1 | locus YKL067W, strain YNK1, hits give low values 0.948 | locus YKL101W, strain HSL1, hits give low values 0.969 | locus YKL193C, strain SDS22, hits give low values 0.994 | locus YKL203C, strain TOR2, hits give low values 1.08 | locus YLR133W, strain CKI1, hits give low values 0.992 | locus YLR403W, strain SFP1, hits give low values 0.985 | locus YML070W, strain DAK1, hits give low values 0.979 | locus YMR001C, strain CDC5, hits give low values 0.991 | locus YMR205C, strain PFK2 (second series), hits give low values 0.981 | locus YMR277W, strain FCP1, hits give low values 0.965 | locus YNL006W, strain LST8, hits give low values 1.01 | locus YNL020C, strain ARK1, hits give low values 0.982 | locus YNL161W, strain CBK1, hits give low values 0.995 | locus YNL183C, strain NPR1, hits give low values 1.02 | locus YNL207W, strain RIO2, hits give low values 0.979 | locus YNL222W, strain SSU72, hits give low values 0.986 | locus YNL307C, strain MCK1 (second series), hits give low values 0.954 | locus YOL078W, strain AVO1, hits give low values 0.99 | locus YOL136C, strain PFK27, hits give low values 0.963 | locus YOR061W, strain CKA2, hits give low values 0.995 | locus YOR119C, strain RIO1, hits give low values 1.02 | locus YOR231W, strain MKK1, hits give low values 1.02 | locus YOR329C, strain SCD5, hits give low values 0.995 | locus YPL031C, strain PHO85, hits give low values 0.993 | locus YPL153C, strain RAD53, hits give low values 0.967 | locus YPL204W, strain HRR25, hits give low values 0.96 | locus YPL209C, strain IPL1, hits give low values 0.994 | locus YPL256C, strain CLN2, hits give low values 0.909 | locus YPR025C, strain CCL1, hits give low values 0.997 | locus YPR106W, strain ISR1, hits give low values 0.976 | locus YPR111W, strain DBF20, hits give low values 0.956 | strain NNK1, hits give low values 0.988 | strain TSCII, hits give low values 0.978

N[C@@H](Cc1c[nH]c2ccccc12)C(=O)O
inactive: locus YAL040C, strain CLN3, hits give low values 1.02 | locus YCL061C, strain MRC1 (second series), hits give low values 1 | locus YDR150W, strain NUM1, hits give low values 1.01 | locus YDR363W, strain ESC2, hits give low values 1.01 | locus YER002W, strain NOP16, hits give low values 1.01 | locus YGR078C, strain PAC10, hits give low values 1 | locus YGR229C, strain SMI1, hits give low values 1.03 | locus YMR307W, strain GAS1, hits give low values 0.991 | locus YNL128W, strain TEP1, hits give low values 1 | locus YNL175C, strain NOP13, hits give low values 0.997 | locus YNL197C, strain WHI3, hits give low values 0.996 | locus YNL224C, strain SQS1, hits give low values 1.01 | locus YOR083W, strain WHI5 (second series), hits give low values 0.996 | locus YPL241C, strain CIN2, hits give low values 1.01
